For 27 compounds, Potency results are on record in PubChem BioAssay AID686978 (National Center for Advancing Translational Sciences (NCATS), 2013).

In all, about 420,000 compounds went through this assay and about 64,000 (15%) were called active. Not shown: some 27% with an inconclusive outcome. Calls come from the whole dose curve; as a rule, active = well fitted inhibition curve with a large enough effect; inconclusive = small, poorly fitted or top-dose-only effect; inactive = flat fitted curve, though single readings scatter. These entries were drawn from the full list. Where a call stands in place of a potency, no number is given.
Potency is the fitted concentration of half-maximal effect.

The test in a line: qHTS for Inhibitors of human tyrosyl-DNA phosphodiesterase 1 (TDP1): qHTS in cells in absence of CPT. Note: nearly all actives have a fitted effect of over 55% in size. The note with it: DT40 Tdp1-/- hTDP1 cells, no CPT, ATP luminescence, 48 h; activity change, negative = growth inhibition: at 46.2 µM (top of the series). The method, boiled down: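 Compound effects on proliferation are scored in DT40 Tdp1-/-;hTDP1 cells in the absence of CPT. ATP levels (CellTiter-Glo luminescence) are recorded after a ≥48 hr, 37 °C incubation.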
With `CC(=O)N(CC(O)CO)c1c(I)c(C(=O)NCC(O)CO)c(I)c(C(=O)NCC(O)CO)c1I` (configuration not stated), the Potency result is “inactive”.

`Cc1ccc(S(=O)(=O)N(C)C)cc1NC(=O)C(C)OC(=O)c1ccc2ccccc2n1` (configuration not stated): the Potency result was “inactive”.

As to `O=C(NC1CCN(C(=S)Nc2ccc(Cl)cc2)CC1)C1CCCCC1`, the Potency entry was “inactive”.

Take `Cc1cc(-c2ccnc(-n3ncc(C(=O)NC(C)(C)CO)c3C3CC3)n2)c(C)s1`: the Potency was 23.1 µM (active).

As for `O=C(NCc1ccccc1Cl)C1CCC(CNc2c(N3CCCCC3)c(=O)c2=O)CC1` (configuration not stated), the Potency entry was “inactive”.

As to `Cc1ccc(Cl)cc1NC(=O)c1ccccn1`, the Potency result was “inactive”.

On to `Cc1ccc(C)c(N2CCN(C(=O)CN3C(=O)COc4ccc(S(=O)(=O)N5CCCCCC5)cc43)CC2)c1`, for which the Potency was 16.4 µM (active).

`O=C(CCc1nnc2ccc(NCCCN3CCCC3=O)nn12)NCc1ccccc1Cl`: the Potency entry is “inactive”.

`COC(=O)c1sc(NC(=O)COC(=O)C2CCC2)c(C(=O)OC)c1C`: the Potency entry is “inactive”.

On to `CN(C)S(=O)(=O)c1cc(NC(=O)CN2C(=O)NC3(CCCc4ccccc43)C2=O)ccc1Cl` (configuration not stated), for which the Potency was 14.6 µM (active).

With `Cc1ccc(S(=O)(=O)N2CCc3cc(C(=O)Nc4ccc(Cl)cc4C)ccc32)cc1`, the Potency entry was “inactive”.

For the compound `O=[N+]([O-])c1ccc(NCCCO)c(C(F)(F)F)c1`, the Potency entry is “inactive”.

For `O=C(Nc1cccc(NC(=O)c2ccc(Br)cc2)c1)c1ccccc1`, the Potency entry is “inactive”.

`CCOc1ccc(C(=O)NC2CCN(C(=O)Nc3ccccc3OC)CC2)cc1`: the Potency entry is “inactive”.

On to `C[C@H](NC(=O)C1CC(=O)N(c2ccc3c(c2)OCO3)C1)C(=O)NCc1ccco1` (some centres not stated), for which the Potency entry was “inactive”.

Take `Nc1nc2[nH]c(=O)c(=O)[nH]c2c(=O)[nH]1`: the Potency result is “inactive”.

For the compound `COc1ccc(CCNC(=O)Nc2ccc3c(c2)c(=O)n(C)n3C)cc1OC`, the Potency entry is “inactive”.

As to `CSc1nnc(-c2ccncc2)n1CCCN1CCCC1=O`, the Potency entry is “inactive”.

For the compound `Cc1nn2c(NCCN(C)C)c3c(nc2c1-c1ccccc1)CCC3`, the Potency was 25.9 µM (active).

For `Cc1cc(O)c(Sc2ccccc2)c(=O)o1`, the Potency entry is “inactive”.

On to `COc1ccc(CNC(=O)c2cc3c(=O)n4ccccc4nc3n(CC3CCCO3)c2=N)cc1` (configuration not stated), for which the Potency entry was “inactive”.

As to `CCc1c(C)sc(NC(=O)OC)c1C(=O)N1CCOCC1`, the Potency result was “inactive”.

`O=C(Nc1ccccc1Cl)Nn1cnnc1`: the Potency result is “inactive”.

In the case of `CCCN(CCC)S(=O)(=O)c1ccc(C(=O)Nc2sc3c(c2C(=O)OC)CCN(CC)C3)cc1`, the Potency is 20.6 µM (active).

With `CC(C)(C)C(=O)CSc1nc2ccccc2o1`, the Potency result is “inactive”.

On to `CCC(=O)NC(Nc1cc(C)ccn1)(C(F)(F)F)C(F)(F)F`, for which the Potency result was “inactive”.

For the compound `Cc1ccc(SC(=O)COc2ccc(C)c(C)c2)cc1`, the Potency entry is “inactive”.
